Experimental data from the supplement of paper PMC11741263, “Chemoproteomic Profiling of C. albicans for Characterization of Anti-fungal Kinase Inhibitors” (bioRxiv, 2025).

Compound: Cc1[nH]nc2ccc(-c3cc(OC[C@@H](N)Cc4ccccc4)cnc3-c3ccoc3)cc12
Assay: MIB bead binding, log2 fold change vs DMSO (log2 ratio); higher = less competition (weaker engagement)

Chain of UniProt P36507 (P36507 whole entry, looked up): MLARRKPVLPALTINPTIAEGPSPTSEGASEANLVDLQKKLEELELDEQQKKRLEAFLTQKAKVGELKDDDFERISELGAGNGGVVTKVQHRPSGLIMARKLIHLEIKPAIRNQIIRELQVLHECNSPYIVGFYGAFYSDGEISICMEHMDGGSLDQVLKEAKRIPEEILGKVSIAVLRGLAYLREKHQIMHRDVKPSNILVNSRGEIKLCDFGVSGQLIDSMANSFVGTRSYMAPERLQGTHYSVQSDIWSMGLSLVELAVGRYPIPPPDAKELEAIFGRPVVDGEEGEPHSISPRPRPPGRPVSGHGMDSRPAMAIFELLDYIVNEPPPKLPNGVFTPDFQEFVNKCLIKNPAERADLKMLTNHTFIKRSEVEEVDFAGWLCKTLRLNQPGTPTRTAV
Chain of UniProt Q9HGY5 (Q9HGY5 whole entry): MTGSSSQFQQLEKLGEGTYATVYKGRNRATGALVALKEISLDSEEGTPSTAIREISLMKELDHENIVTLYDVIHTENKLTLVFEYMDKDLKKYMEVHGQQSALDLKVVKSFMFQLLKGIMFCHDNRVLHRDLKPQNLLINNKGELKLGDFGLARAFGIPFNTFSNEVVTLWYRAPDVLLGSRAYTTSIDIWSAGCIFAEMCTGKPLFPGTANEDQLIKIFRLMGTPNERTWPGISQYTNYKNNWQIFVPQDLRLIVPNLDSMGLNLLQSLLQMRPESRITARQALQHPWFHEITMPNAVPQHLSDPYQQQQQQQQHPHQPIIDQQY
Chain of UniProt O75460 (O75460 whole entry, looked up): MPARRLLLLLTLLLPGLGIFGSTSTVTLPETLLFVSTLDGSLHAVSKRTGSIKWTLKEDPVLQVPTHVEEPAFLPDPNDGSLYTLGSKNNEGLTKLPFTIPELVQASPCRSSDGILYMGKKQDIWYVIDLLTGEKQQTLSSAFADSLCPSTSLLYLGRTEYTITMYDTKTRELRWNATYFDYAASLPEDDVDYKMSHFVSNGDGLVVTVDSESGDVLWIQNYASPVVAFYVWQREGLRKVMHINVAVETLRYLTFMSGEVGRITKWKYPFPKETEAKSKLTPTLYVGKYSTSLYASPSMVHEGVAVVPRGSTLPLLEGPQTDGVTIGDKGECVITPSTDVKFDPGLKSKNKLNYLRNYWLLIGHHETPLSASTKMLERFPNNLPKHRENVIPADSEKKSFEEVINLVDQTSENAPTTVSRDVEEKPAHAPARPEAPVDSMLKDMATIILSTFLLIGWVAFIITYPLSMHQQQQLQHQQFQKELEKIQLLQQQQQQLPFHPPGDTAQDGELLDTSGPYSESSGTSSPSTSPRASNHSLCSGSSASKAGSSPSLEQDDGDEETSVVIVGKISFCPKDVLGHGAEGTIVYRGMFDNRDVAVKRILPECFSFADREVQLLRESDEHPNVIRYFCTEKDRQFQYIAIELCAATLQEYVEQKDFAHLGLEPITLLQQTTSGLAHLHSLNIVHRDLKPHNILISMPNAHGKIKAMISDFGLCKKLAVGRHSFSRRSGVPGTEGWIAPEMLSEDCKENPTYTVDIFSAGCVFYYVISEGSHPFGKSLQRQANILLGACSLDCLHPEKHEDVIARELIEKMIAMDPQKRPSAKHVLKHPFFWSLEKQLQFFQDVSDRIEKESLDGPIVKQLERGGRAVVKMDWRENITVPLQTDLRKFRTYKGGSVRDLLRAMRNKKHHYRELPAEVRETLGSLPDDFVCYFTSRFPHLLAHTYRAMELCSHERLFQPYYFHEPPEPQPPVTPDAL
Chain of UniProt P50613 (P50613 whole entry, looked up): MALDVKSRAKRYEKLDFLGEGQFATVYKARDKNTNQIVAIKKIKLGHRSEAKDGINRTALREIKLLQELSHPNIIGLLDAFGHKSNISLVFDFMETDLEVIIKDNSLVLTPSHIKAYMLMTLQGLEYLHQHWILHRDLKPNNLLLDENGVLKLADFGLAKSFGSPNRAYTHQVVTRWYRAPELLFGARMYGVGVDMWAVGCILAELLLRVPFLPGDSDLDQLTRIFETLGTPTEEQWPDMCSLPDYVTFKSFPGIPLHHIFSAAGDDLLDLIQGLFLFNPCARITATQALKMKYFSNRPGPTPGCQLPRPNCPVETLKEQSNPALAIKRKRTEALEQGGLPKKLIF
Chain of UniProt P52497 (P52497 whole entry): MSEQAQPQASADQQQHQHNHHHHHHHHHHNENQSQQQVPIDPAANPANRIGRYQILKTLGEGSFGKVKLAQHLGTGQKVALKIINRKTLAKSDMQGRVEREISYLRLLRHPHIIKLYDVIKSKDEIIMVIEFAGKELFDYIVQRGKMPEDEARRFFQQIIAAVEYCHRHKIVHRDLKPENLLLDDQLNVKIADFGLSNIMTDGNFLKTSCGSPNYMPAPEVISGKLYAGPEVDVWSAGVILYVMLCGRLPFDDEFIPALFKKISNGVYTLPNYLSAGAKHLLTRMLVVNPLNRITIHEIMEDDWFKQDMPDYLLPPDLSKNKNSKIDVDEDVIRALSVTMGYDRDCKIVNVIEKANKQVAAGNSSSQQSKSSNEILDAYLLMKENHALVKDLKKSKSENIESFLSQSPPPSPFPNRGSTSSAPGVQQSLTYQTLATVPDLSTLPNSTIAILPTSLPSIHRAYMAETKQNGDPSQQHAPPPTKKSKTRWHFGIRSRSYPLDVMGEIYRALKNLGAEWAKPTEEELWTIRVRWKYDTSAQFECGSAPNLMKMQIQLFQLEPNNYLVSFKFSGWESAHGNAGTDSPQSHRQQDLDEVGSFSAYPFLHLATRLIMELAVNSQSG
Chain of UniProt Q92207 (Q92207 whole entry): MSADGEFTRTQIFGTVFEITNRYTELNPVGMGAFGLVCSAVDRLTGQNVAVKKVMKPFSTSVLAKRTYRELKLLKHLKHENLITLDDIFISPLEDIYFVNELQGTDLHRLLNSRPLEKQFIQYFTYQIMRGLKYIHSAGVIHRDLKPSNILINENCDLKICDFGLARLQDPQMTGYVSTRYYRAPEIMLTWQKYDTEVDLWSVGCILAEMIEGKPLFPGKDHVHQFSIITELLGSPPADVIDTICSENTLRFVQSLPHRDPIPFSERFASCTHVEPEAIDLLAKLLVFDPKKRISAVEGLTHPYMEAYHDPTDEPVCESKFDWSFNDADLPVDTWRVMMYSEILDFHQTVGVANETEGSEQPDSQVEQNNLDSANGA
Chain of UniProt Q9UW13 (Q9UW13 whole entry): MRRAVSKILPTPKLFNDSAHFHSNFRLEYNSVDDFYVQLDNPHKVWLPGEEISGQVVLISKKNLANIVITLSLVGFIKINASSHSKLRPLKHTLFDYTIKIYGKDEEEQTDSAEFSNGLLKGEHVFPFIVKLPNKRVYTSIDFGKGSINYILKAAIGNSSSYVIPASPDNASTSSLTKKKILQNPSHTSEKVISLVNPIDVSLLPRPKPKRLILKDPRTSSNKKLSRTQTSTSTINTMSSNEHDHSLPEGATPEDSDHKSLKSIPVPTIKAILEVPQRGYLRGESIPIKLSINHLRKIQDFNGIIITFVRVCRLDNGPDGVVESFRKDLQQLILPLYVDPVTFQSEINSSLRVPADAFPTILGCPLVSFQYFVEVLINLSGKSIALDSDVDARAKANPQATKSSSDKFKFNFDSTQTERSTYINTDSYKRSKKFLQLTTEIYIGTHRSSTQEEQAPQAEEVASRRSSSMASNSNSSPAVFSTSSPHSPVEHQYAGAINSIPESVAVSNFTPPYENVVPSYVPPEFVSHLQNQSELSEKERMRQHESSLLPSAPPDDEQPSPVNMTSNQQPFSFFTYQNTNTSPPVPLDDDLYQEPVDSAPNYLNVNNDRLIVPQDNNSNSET
Chain of UniProt P16066 (P16066 whole entry, looked up): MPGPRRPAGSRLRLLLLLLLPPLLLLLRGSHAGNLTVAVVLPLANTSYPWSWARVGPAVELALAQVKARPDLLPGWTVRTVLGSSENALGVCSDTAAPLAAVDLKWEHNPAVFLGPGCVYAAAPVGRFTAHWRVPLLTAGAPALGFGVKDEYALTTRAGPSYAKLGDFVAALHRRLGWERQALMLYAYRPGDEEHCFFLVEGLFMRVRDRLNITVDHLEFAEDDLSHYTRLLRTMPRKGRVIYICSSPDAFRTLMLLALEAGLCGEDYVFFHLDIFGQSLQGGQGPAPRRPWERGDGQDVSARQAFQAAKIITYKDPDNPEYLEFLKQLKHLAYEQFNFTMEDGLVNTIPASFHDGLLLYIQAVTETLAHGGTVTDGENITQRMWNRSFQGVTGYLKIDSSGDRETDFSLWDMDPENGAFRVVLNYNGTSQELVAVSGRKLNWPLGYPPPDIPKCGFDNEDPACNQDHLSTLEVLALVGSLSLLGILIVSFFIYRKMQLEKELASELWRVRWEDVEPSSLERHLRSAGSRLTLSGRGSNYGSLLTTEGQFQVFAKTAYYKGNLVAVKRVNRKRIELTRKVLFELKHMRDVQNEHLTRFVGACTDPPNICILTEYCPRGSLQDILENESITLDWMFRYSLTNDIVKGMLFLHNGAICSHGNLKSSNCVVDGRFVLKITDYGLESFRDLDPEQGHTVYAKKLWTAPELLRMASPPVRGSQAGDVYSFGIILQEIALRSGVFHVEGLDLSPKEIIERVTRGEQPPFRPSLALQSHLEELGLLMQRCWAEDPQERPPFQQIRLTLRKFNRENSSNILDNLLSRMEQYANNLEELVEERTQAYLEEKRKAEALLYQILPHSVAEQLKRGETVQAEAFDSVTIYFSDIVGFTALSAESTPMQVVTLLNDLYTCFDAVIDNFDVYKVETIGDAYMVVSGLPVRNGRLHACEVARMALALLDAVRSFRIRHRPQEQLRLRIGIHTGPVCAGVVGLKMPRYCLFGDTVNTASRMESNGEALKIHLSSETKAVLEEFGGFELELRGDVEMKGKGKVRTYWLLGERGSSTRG

Row | Target | MIB bead binding (log2) (0.1 µM) | MIB bead binding (log2) (1 µM) | MIB bead binding (log2) (10 µM)
1 | orf19.3456 | -0.328 | -0.791 | 
2 | TPK2 | -0.0872 | 0.0369 | -2.41
3 | HST7 | 0.106 | -0.0777 | -1.68
4 | YPK1 | -0.0854 | -0.539 | -1.48
5 | PBS2 | -0.000679 | -0.0528 | -0.766
6 | YAK1 | -0.229 | -0.0276 | -2.8
7 | SCH9 (UniProt Q5AHG6) | -0.2 | -0.178 | -1.05
8 | POM1 | -0.418 | -0.345 | -2.53
9 | CTK1 | -0.0626 | -0.159 | 
10 | HRR25 | -0.165 | -0.114 | -1.89
11 | PHO85 (UniProt Q9HGY5) | 0.238 | 0.232 | -0.87
12 | NIK1 (UniProt Q5A599) | -0.731 | 0.254 | 
13 | CAALFM_C106360WA | -0.234 | -0.165 | 
14 | KIN2 | -0.0805 | -0.118 | -0.154
15 | SNF1 (UniProt P52497) | -0.272 | -0.136 | -1.78
16 | HRK1 | -0.0934 | 0.0301 | -0.517
17 | IKS1 | -0.323 | -0.0927 | 
18 | GIN4 (UniProt Q59W62) | -0.016 | -0.162 | -0.625
19 | CMK1 | 0.142 | 0.154 | -0.566
20 | ENV7 | -0.351 | 0.16 | -1.89
21 | TOR1 | -0.226 | 0.207 | -1.59
22 | CDC7 (UniProt O00311) | -0.0168 | -0.237 | 
23 | MKC1 | -0.00282 | 0.0129 | -1.76
24 | MKK2 (UniProt P36507) | 0.148 | -0.183 | -1.11
25 | FPK1 | 0.0443 | -0.0445 | -0.41
26 | CMK2 | 0.0395 | 0.585 | 
27 | NPR1 (UniProt P16066) | 0.0428 | -0.0888 | -0.75
28 | AKL1 | -0.106 | -1.01 | -5.4

Row | Target | MIB bead binding (log2) (0.1 µM) | MIB bead binding (log2) (1 µM) | MIB bead binding (log2) (10 µM)
29 | RCK2 | -0.0134 | -0.109 | -0.886
30 | HSL1 (UniProt Q5AG71) | 0.351 | 0.197 | -0.67
31 | HOG1 (UniProt Q92207) | 0.146 | 0.244 | -0.916
32 | YCK2 | -0.488 | -1.75 | -3.65
33 | orf19.4518 | -0.0101 | -0.0109 | -0.0364
34 | MCK1 | -0.0754 | 0.0618 | -1.02
35 | Yck22 | -0.049 | -0.35 | -2.01
36 | CEK1 | -0.256 | -0.317 | -1.74
37 | RIM8 (UniProt Q9UW13) | -0.206 | -0.122 | -2.22
38 | CBK1 (UniProt Q5AP53) | 0.0978 | -0.0808 | -0.759
39 | CDC28 (UniProt P43063) | 0.12 | 0.127 | -0.931
40 | SAK1 | 0.0968 | -0.223 | -0.482
41 | RTK1 | 0.0613 | 0.118 | -1.04
42 | KSP1 | 0.0498 | -0.354 | -0.384
43 | RIO2 (UniProt Q9BVS4) | -0.284 | -0.263 | -1.23
44 | orf19.4575 | -0.428 | -0.272 | -2.61
45 | IRE1 (UniProt O75460) | -0.11 | 0.0485 | -0.0877
46 | KIN3 | 0.0483 | 0.0107 | -0.586
47 | SSK2 | -0.564 | -0.847 | -2.24
48 | orf19.6492 | -0.282 | -0.0346 | -3.3
49 | RIM11 | -0.208 | -0.891 | -3.89
50 | CKA1 | -0.241 | 0.0806 | -2.47
51 | orf19.4144 | -0.0982 | -0.112 | -2.63
52 | CKA2 | 0.0997 | 0.026 | -1.17
53 | CAK1 (UniProt P50613) | -0.167 | 0.067 | -2.18
54 | PKH3 | -0.246 | -0.128 | -0.466
55 | SHA3 | -0.155 | -0.569 | -1.8
